In PubChem BioAssay AID1159580 (chemical genetic matrix, 2015):
The campaign covered roughly 5,500 compounds. About 2,000 (36%) were called active. About 18% were inconclusive and are not listed. Rule as the data show it: active = normalized growth mostly below about 0.91 (no sharp cut-off); inconclusive = no clear call, values can overlap the other calls; inactive = mostly above about 0.92. The list shows a part of the results.

Experiment: chemical genetic growth profiling, strain panel (AID 1159580);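 also: tested at 20 µM; growth read once vehicle control cultures reached saturation at 30 °C; 1 = growth at the plate median or of vehicle wells; lower values mean less growth of the strain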
Conditions: growth OD
[1] = S. cerevisiae deletion strains, locus YHR030C, strain SLT2, hits give low values
[2] = S. cerevisiae deletion strains, locus YHR079C, strain IRE1, hits give low values
[3] = S. cerevisiae deletion strains, locus YJL095W, strain BCK1, hits give low values
[4] = S. cerevisiae deletion strains, locus YJR066W, strain TOR1, hits give low values
[5] = S. cerevisiae deletion strains, locus YLR113W, strain HOG1, hits give low values
[6] = S. cerevisiae deletion strains, locus YNL183C, strain NPR1, hits give low values
[7] = S. cerevisiae deletion strains, locus YOR231W, strain MKK1, hits give low values
[8] = S. cerevisiae deletion strains, locus YPL256C, strain CLN2, hits give low values
[9] = S. cerevisiae deletion strains, locus YDL101C, strain DUN1, hits give low values

Measured: normalized growth

CC(O)Cn1cnc2c1c(=O)n(C)c(=O)n2C (stereo not drawn)
inactive: [1] 1.05 | [2] 1.07 | [3] 1.05 | [4] 0.991 | [5] 1.04 | [6] 1 | [7] 1.03 | [8] 1.04

COc1cc(NC(=O)Nc2ccc(OC(F)(F)F)cc2)cc(C(F)(F)F)c1
inactive: S. cerevisiae deletion strains, locus YAL013W, strain DEP1, hits give low values 0.987 | S. cerevisiae deletion strains, locus YBR229C, strain ROT2, hits give low values 0.987 | [9] 0.997 | S. cerevisiae deletion strains, locus YDL134C, strain PPH21, hits give low values 1.01 | S. cerevisiae deletion strains, locus YDR150W, strain NUM1, hits give low values 0.971 | S. cerevisiae deletion strains, locus YEL061C, strain CIN8, hits give low values 0.961 | S. cerevisiae deletion strains, locus YGR078C, strain PAC10, hits give low values 0.984 | [1] 0.895 | S. cerevisiae deletion strains, locus YHR087W, strain rtc3, hits give low values 0.984 | S. cerevisiae deletion strains, locus YJL187C, strain SWE1, hits give low values 1.01 | S. cerevisiae deletion strains, locus YJR043C, strain POL32, hits give low values 0.999 | S. cerevisiae deletion strains, locus YJR075W, strain HOC1, hits give low values 1 | S. cerevisiae deletion strains, locus YLR039C, strain RIC1, hits give low values 0.895 | S. cerevisiae deletion strains, locus YLR058C, strain SHM2 (second series), hits give low values 1 | S. cerevisiae deletion strains, locus YLR085C, strain ARP6, hits give low values 0.951 | S. cerevisiae deletion strains, locus YLR262C, strain YPT6, hits give low values 0.968 | S. cerevisiae deletion strains, locus YML094W, strain GIM5, hits give low values 0.919 | S. cerevisiae deletion strains, locus YMR219W, strain ESC1, hits give low values 1.02 | S. cerevisiae deletion strains, locus YMR263W, strain SAP30, hits give low values 0.991 | S. cerevisiae deletion strains, locus YMR307W, strain GAS1, hits give low values 0.864 | S. cerevisiae deletion strains, locus YNL153C, strain GIM3, hits give low values 0.987 | S. cerevisiae deletion strains, locus YNL298W, strain CLA4 (second series), hits give low values 0.923 | S. cerevisiae deletion strains, locus YNL322C, strain KRE1, hits give low values 1.01 | S. cerevisiae deletion strains, locus YNR030W, strain Alg12, hits give low values 0.935 | S. cerevisiae deletion strains, locus YOL006C, strain TOP1, hits give low values 0.996 | S. cerevisiae deletion strains, locus YPL055C, strain LGE1, hits give low values 0.928 | S. cerevisiae deletion strains, locus YPL241C, strain CIN2, hits give low values 0.893 | S. cerevisiae deletion strains, locus YPR135W, strain CTF4, hits give low values 1 | S. cerevisiae strains, strain wild type, hits give low values 1.01

O=C(Nc1ccc(OC(F)(F)F)cc1)Nc1cncc(C(F)(F)F)c1
active: [1] 0.822 | [5] 0.739 | [8] 0.763
inactive: S. cerevisiae deletion strains, locus YAR019C, strain CDC15, hits give low values 0.987 | S. cerevisiae deletion strains, locus YBL105C, strain PKC1, hits give low values 0.995 | S. cerevisiae deletion strains, locus YBR135W, strain CKS1, hits give low values 0.989 | S. cerevisiae deletion strains, locus YBR136W, strain MEC1, hits give low values 0.994 | S. cerevisiae deletion strains, locus YBR160W, strain CDC28, hits give low values 0.993 | S. cerevisiae deletion strains, locus YDL017W, strain CDC7, hits give low values 0.995 | S. cerevisiae deletion strains, locus YDL028C, strain MPS1, hits give low values 0.991 | [9] 1.01 | S. cerevisiae deletion strains, locus YDL108W, strain KIN28, hits give low values 0.988 | S. cerevisiae deletion strains, locus YDL132W, strain cdc53, hits give low values 0.995 | S. cerevisiae deletion strains, locus YDL214C, strain PRR2, hits give low values 0.913 | S. cerevisiae deletion strains, locus YDR052C, strain DBF4, hits give low values 0.989 | S. cerevisiae deletion strains, locus YDR054C, strain cdc34, hits give low values 0.996 | S. cerevisiae deletion strains, locus YDR226W, strain ADK1, hits give low values 0.991 | S. cerevisiae deletion strains, locus YDR477W, strain SNF1, hits give low values 0.943 | S. cerevisiae deletion strains, locus YER123W, strain YCK3, hits give low values 0.884 | S. cerevisiae deletion strains, locus YER133W, strain GLC7, hits give low values 0.93 | S. cerevisiae deletion strains, locus YFL009W, strain cdc4, hits give low values 0.982 | S. cerevisiae deletion strains, locus YFL029C, strain CAK1, hits give low values 0.991 | S. cerevisiae deletion strains, locus YFR003C, strain YPI1, hits give low values 0.999 | S. cerevisiae deletion strains, locus YFR019W, strain FAB1, hits give low values 0.911 | S. cerevisiae deletion strains, locus YFR028C, strain CDC14, hits give low values 0.986 | S. cerevisiae deletion strains, locus YGR040W, strain KSS1, hits give low values 0.941 | S. cerevisiae deletion strains, locus YGR052W, strain FMP48, hits give low values 0.929 | S. cerevisiae deletion strains, locus YGR092W, strain DBF2, hits give low values 0.919 | [2] 0.824 | S. cerevisiae deletion strains, locus YHR082C, strain KSP1, hits give low values 0.968 | S. cerevisiae deletion strains, locus YHR205W, strain SCH9, hits give low values 0.888 | S. cerevisiae deletion strains, locus YIL147C, strain SLN1, hits give low values 0.996 | [3] 0.877 | S. cerevisiae deletion strains, locus YJL128C, strain PBS2, hits give low values 0.951 | S. cerevisiae deletion strains, locus YJL157C, strain FAR1, hits give low values 0.923 | S. cerevisiae deletion strains, locus YJR016C, strain ILV3, hits give low values 0.994 | S. cerevisiae deletion strains, locus YJR066W, strain TOR1 (second series), hits give low values 0.88 | [4] 0.942 | S. cerevisiae deletion strains, locus YKL048C, strain ELM1, hits give low values 0.964 | S. cerevisiae deletion strains, locus YKL067W, strain YNK1, hits give low values 0.916 | S. cerevisiae deletion strains, locus YKL101W, strain HSL1, hits give low values 0.905 | S. cerevisiae deletion strains, locus YKL193C, strain SDS22, hits give low values 0.996 | S. cerevisiae deletion strains, locus YKL203C, strain TOR2, hits give low values 0.964 | S. cerevisiae deletion strains, locus YLR133W, strain CKI1, hits give low values 0.91 | S. cerevisiae deletion strains, locus YLR403W, strain SFP1, hits give low values 0.945 | S. cerevisiae deletion strains, locus YML070W, strain DAK1, hits give low values 0.89 | S. cerevisiae deletion strains, locus YMR001C, strain CDC5, hits give low values 0.998 | S. cerevisiae deletion strains, locus YMR205C, strain PFK2 (second series), hits give low values 0.927 | S. cerevisiae deletion strains, locus YMR277W, strain FCP1, hits give low values 0.992 | S. cerevisiae deletion strains, locus YNL006W, strain LST8, hits give low values 0.99 | S. cerevisiae deletion strains, locus YNL020C, strain ARK1, hits give low values 0.914 | S. cerevisiae deletion strains, locus YNL161W, strain CBK1, hits give low values 0.971 | [6] 0.915 | S. cerevisiae deletion strains, locus YNL207W, strain RIO2, hits give low values 0.985 | S. cerevisiae deletion strains, locus YNL222W, strain SSU72, hits give low values 0.994 | S. cerevisiae deletion strains, locus YNL307C, strain MCK1 (second series), hits give low values 0.886 | S. cerevisiae deletion strains, locus YOL078W, strain AVO1, hits give low values 0.993 | S. cerevisiae deletion strains, locus YOL136C, strain PFK27, hits give low values 0.882 | S. cerevisiae deletion strains, locus YOR061W, strain CKA2, hits give low values 0.952 | S. cerevisiae deletion strains, locus YOR119C, strain RIO1, hits give low values 0.995 | [7] 0.865 | S. cerevisiae deletion strains, locus YOR329C, strain SCD5, hits give low values 0.994 | S. cerevisiae deletion strains, locus YPL031C, strain PHO85, hits give low values 0.921 | S. cerevisiae deletion strains, locus YPL153C, strain RAD53, hits give low values 0.928 | S. cerevisiae deletion strains, locus YPL204W, strain HRR25, hits give low values 0.892 | S. cerevisiae deletion strains, locus YPL209C, strain IPL1, hits give low values 0.998 | S. cerevisiae deletion strains, locus YPR025C, strain CCL1, hits give low values 0.994 | S. cerevisiae deletion strains, locus YPR106W, strain ISR1, hits give low values 0.982 | S. cerevisiae deletion strains, locus YPR111W, strain DBF20, hits give low values 0.969 | S. cerevisiae deletion strains, strain NNK1, hits give low values 0.978 | S. cerevisiae deletion strains, strain TSCII, hits give low values 0.983
